According to PubChem BioAssay (Tox21):
Results filed as inconclusive are left out. Entries that show only a call come without a potency. Values without a mark were called inactive. Activity calls are given as the source filed them. Calls follow the shape of the dose curve; as a rule, active = well fitted cell-killing curve with a large enough effect in the repeat runs; inconclusive = weak or mixed curves, or effect the other way; inactive = flat fitted curve, though single readings scatter.

Assay: qHTS RealTime-Glo MT Cell Viability Assay in HEK293 cells - 32 hour (AID 1224868); also: nearly all actives have a fitted effect of over 50% in size; as to activity change, negative = cytotoxic: top concentration of the series differs between compounds
Details: RealTime-Glo luminescence; series mostly up to 76.8 µM
Excerpt: National Center for Advancing Translational Sciences [NCATS]
NIH Chemical Genomics Center [NCGC]
U.S. Environmental Protection Agency [EPA]
National Institutes of Environmental Health Sciences [NIEHS]
National Toxicology Program [NTP]
U.S. Food and Drug Administration [FDA]
Measure of cell viability is critical in the cell-base assay. Analysis of cell viability is necessary for the characterization of cell responses to cytotoxic drugs and environmental stress. A RealTime-Glo MT Cell Viability Assay to monitor cell viability in real time of continues cell culture during 40 hours of compound treatment was used to screen Tox21 10K library compounds in Hek293 cells. The RealTime-Glo MT Cell Viability Assay is a nonlytic, homogeneous, bioluminescent method to measure cell viability in real time using a simple, plate-based method. The assay involves adding NanoLuc luciferase and a cell-permeant prosubstrate to cells in culture. Viable cells reduce the proprietary prosubstrate to generate a substrate for NanoLuc luciferase. This substrate diffuses from cells into the surrounding culture medium, where it is rapidly used by the NanoLuc Enzyme to produce a luminescent signal. The signal correlates with the number of viable cells, making the assay well suited for cytotoxicity studies.
Tox21 Assay Protocol Summary:
The mixture of Hek293 cell suspension and reagents were dispensed at 600cells/6 ul/well in 1536-well tissue culture treated black solid bottom plates using a Multidrop dispenser. After the assay plates were incubated at a 37 C/5% CO2 incubator for 5 hours, 23 nL of compounds dissolved in DMSO, positive and negative controls was transferred to the assay plate by a pintool work station. The plates were incubated at 37 C for 40 hours. The luminescence intensity were measured at 0h, 8h, 16h, 24h, 32h and 40h time points using ViewLux plate reader during compound treatment.
Potency is read from the fitted curve at half-maximal effect.

Row | Compound | Potency | activity change, negative = cytotoxic
1 | O=C(CCCCCCC(=O)Nc1ccccc1)NO | 2.39 µM (active) | –
2 | C=CC(C)(O)CCCC(C)CCCC(C)CCCC(C)C (stereo not given) | inactive | –
3 | Cc1cc2nc3ccc(=[N+](C)C)cc-3sc2cc1N | 2.39 µM (active) | –
4 | CCOC(=O)c1ccccc1OC | inactive | –
5 | NC(=O)N(O)[C@@H]1C=C[C@H](Oc2cccc(Oc3ccc(F)cc3)c2)C1 | 17.4 µM (active) | –
6 | O=C(O)C(Cc1cc(I)c(O)c(I)c1)c1ccccc1 (stereo not given) | inactive | –
7 | Cc1nccn1-c1ccc(Sc2cccc(C3(C(N)=O)CCOCC3)c2)cc1 | 1.38 µM (active) | –
8 | CCCCCCCCSCCO | inactive | –
9 | O=S(=O)(c1ccccc1)c1ccc(Cl)cc1 | inactive | –
10 | CC(C)CCCCCOC(=O)CCCCC(=O)OCCCCCC(C)C | inactive | –
11 | CCOC(=O)C(C)Oc1ccc(Oc2nc3ccc(Cl)cc3o2)cc1 (stereo not given) | 49 µM (active) | –
12 | Cc1ccc(Nc2nccc(N(C)c3ccc4c(C)n(C)nc4c3)n2)cc1S(N)(=O)=O | 1.2 µM (active) | –
13 | COCC(O)CO (stereo not given) | inactive | –
14 | O=C(c1ccc(O)cc1)c1ccc(Cl)cc1 | 25.1 µM (active) | –
15 | CCC(C(=O)OCCOCCN(CC)CC)c1ccccc1 (stereo not given) | inactive | –
16 | C1COCO1 | inactive | –
17 | O=[N+]([O-])c1cccc(S(=O)(=O)NCCNS(=O)(=O)c2cccc([N+](=O)[O-])c2)c1 | inactive | –
18 | Nc1nccs1 | inactive | –
19 | CCCCCCOC(=O)C(C)C | inactive | –
20 | Fc1c(F)c(F)c(Br)c(F)c1F | inactive | –

Row | Compound | Potency | activity change, negative = cytotoxic
21 | Cc1nc2ccccn2c(=O)c1CCN1CCC(C(=O)c2ccc(F)cc2)CC1 | 7.56 µM (active) | –
22 | NC(=O)Nc1ccc(Cl)cc1 | inactive | –
23 | C/C=C/C=C/CCCCCCCO | inactive | –
24 | CCNC(=O)N1CCN(CCCC(c2ccc(F)cc2)c2ccc(F)cc2)CC1 | 16.9 µM (active) | –
25 | Cc1ccc(S)cc1 | inactive | –
26 | O=C(CCCN1CCN(c2ccc(F)cc2)CC1)NC1c2ccccc2CSc2ccccc21 (stereo not given) | 19 µM (active) | –
27 | CCOC(=O)CC(=O)C(=O)OCC | 49 µM (active) | –
28 | N#C/C(=C1/SC[C@@H](c2ccc(Cl)cc2Cl)S1)n1ccnc1 | inactive | –
29 | CC(C)C(OC(=O)c1ccccc1)C(C)(C)COC(=O)c1ccccc1 (stereo not given) | inactive | –
30 | C[C@@H]1C[C@H]2[C@@H]3CCC4=CC(=O)C=C[C@]4(C)[C@@]3(F)[C@@H](O)C[C@]2(C)[C@H]1C(=O)CO | inactive | –
31 | CC(CCO)CCc1ccccc1 (stereo not given) | inactive | –
32 | O=C(NCCCN1CCOCC1)c1ccc(Cl)cc1 | inactive | –
33 | CCC1(C)CC(=O)NC1=O (stereo not given) | inactive | –
34 | C=CCCCCCCCCCCCCCCCC | – | -11.9% [at 6.97 µM]
35 | CCn1nc(C)c2c1C(=O)NCC(c1ccc(O)cc1)=N2 | inactive | –
36 | COCCOC | 0.74 µM (active) | –
37 | CC(C)(C)CC(C)(C)c1ccc(OCCO)cc1 | 5.46 µM (active) | –
38 | O=C(O)Cc1ccc(-c2ccccc2)cc1 | inactive | –
39 | COc1cc2[nH]c(=O)[nH]c(=O)c2cc1OC | inactive | –
40 | c1ccc(COCc2ccccc2)cc1 | inactive | –
